The list is not random: actives were taken first. Their share in the collection is about 22%.
Pf growth 96h = P. falciparum growth inhibition at 96 hours; 6.9% of 320,000 active; Potency, µM (doses to about 28.7 µM), usual class: inhibitors; P. falciparum luciferase reporter growth, 96 h
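Compounds incubated with erythrocytes infected by luciferase-expressing P. falciparum (2% hematocrit, 0.05% parasitemia final) for 96 hours, 37 C in 5% CO2. Growth inhibition scored as decreased luciferase luminescence.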
LmPK inh = blocks Leishmania mexicana pyruvate kinase activity; Q27686; purified LmPK, Kinase-Glo ATP luminescence, 1 h; Potency, µM (doses to about 57.5 µM), most hits filed as inhibitors; 0.37% of 290,000 active; AID 1721
Target sequence (Q27686 whole entry, looked up): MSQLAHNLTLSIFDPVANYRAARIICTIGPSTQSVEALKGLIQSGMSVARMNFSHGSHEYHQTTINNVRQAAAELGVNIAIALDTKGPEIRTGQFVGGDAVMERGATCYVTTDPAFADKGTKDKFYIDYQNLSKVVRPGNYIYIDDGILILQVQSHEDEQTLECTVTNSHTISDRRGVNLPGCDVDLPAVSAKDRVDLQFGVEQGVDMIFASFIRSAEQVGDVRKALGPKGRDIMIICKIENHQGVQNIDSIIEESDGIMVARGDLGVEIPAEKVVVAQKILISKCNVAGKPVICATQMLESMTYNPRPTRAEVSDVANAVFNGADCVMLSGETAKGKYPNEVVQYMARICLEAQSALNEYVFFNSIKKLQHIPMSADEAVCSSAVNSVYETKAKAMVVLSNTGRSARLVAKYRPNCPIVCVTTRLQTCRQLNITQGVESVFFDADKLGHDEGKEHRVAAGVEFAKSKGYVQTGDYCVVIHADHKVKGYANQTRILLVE
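qHTS format; LmPK 0.1 nM; substrates PEP 0.5 mM and ADP 0.1 mM. One-hour room-temperature incubation, then coupled luciferase luminescence; 0.5 nM enzyme wells mark activation.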
CHX counter = counter-screen for Shiga toxin inhibitors: cycloheximide protein synthesis inhibition | 12% of 300,000 active | max response, % | cell reporter, cycloheximide protein synthesis inhibition counterscreen | AID 2314; in the data active = max response mostly above about 13%, no sharp cut-off; inactive = mostly below about 14%; note: read at 38.3 µM for the half of the compounds with a filed dose
Shiga inhibitor = inhibitors of Shiga toxin in Vero cells; Vero cells, Shiga toxin protein synthesis inhibition reporter; inhibition, % at 38.7 µM; 9.2% of 290,000 active; AID 2315; in the data active = inhibition mostly above about 28%, no sharp cut-off; inactive = mostly below about 43%
Pf growth 48h = inhibits P. falciparum growth in the first generation, 48 h. P. falciparum luciferase growth in erythrocytes, 48 h. Potency, µM (highest dose often 28.7 µM), usual class: inhibitors. 5.9% of 310,000 active
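First compound was added to culture medium, then infected red cells at 0.1% parasitemia and 2% hematocrit (final). After incubation at 37 C under 5% CO2, luciferase detection reagent was dispensed and light output recorded.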
A number is an active result; i = inactive; ? = inconclusive; nt = not tested or not shown; [ ] = another dose, or the depositor's remark. Unless noted, calls come from the whole dose curve; as a rule, active = well fitted inhibition curve with a large enough effect; inconclusive = small, poorly fitted or top-dose-only effect, or another doubt; inactive = no such curve, though single readings can be large or run the other way.

SMILES | Pf growth 96h | LmPK inh | CHX counter | Shiga inhibitor | Pf growth 48h
COc1ccc(/C=C/C(=O)c2c(O)cc(C)oc2=O)c(OC)c1 | i | 14µM | 24 | i | i
O=C(CCc1n[nH]c(=O)[nH]c1=O)Nc1cccc([N+](=O)[O-])c1 | i | i[11.5 µM] | i | i | i
C=CCn1c(=O)c2c(nc(-n3nc(C)cc3C)n2C)n(C)c1=O | i | i | i | i | 10.4µM
Cc1nc2ccccc2c2oc(C(=O)N3CCN(c4ccc([N+](=O)[O-])cc4)CC3)cc12 | i | i | i | i | i
O=C(/C=C/c1cccs1)c1ccc(NC(=O)c2ccccc2F)cc1 | i | i | 25 | 40 | i
CCOC(=O)c1nnn(-c2nonc2N)c1-c1ccc(OCC)cc1 | ? | i | i | i | 13.1µM
CCC(NC(=O)Cc1cccs1)c1ccccc1 (configuration not stated) | 5.86µM | i | i | i | i
COc1cc(NC(=O)COc2ccc(-n3ccnc3)cc2)cc(OC)c1 | ? | i | i | i | i
Cc1ccc(/C=N\NC(=O)c2ccc(Cn3cc(Br)c([N+](=O)[O-])n3)o2)o1 | ? | i | i | i | i
Cn1cccc1C(=O)NC(=O)COC(=O)c1ccccc1O | nt | i | 17 | i | i
Cc1nn(C)c(C)c1C(C)NC(=O)c1cc(COc2ccc(F)c(F)c2)on1 (configuration not stated) | i | i | 33 | 47 | i
Cc1cc(NC(=O)CSc2nnnn2-c2ccccc2C)no1 | ? | i | i | i | ?
c1cncc(-c2nc(-c3ccco3)cs2)c1 | nt | i | 27 | 79 | i
CCOC(=O)c1[nH]c2ccccc2c1NC(=S)Nc1cccc(C)c1C | i | i | 28.7 | i | i
O=C(Nc1ccc(Cc2ccncc2)cc1)C1CCC(N2C(=O)C3CCCCC3C2=O)CC1 (configuration not stated) | i | i | i | i | ?
CCOC(=O)N1CCC(NC(=O)CSc2cc(=O)n(C)c3ccccc23)CC1 | 13µM | i | i | i | i
CN1C/C(=C/c2ccc(B(O)O)cc2)C(=O)/C(=C/c2ccc(B(O)O)cc2)C1 | nt | nt | i | i | nt
CCCSc1nsc(NC(=O)C(c2ccccc2)c2ccccc2)n1 | ? | i | i | i | nt
CCOC(=O)C1(Cc2ccc(Cl)cc2)CCN(C(=O)CCc2cnccn2)CC1 | ? | i | i | i | ?
Cc1nc(NC(=O)C23CC4CC(CC(C4)C2)C3)sc1Cc1ccc2c(c1)OCO2 | 1.7µM | i | 25 | 67 | ?
CC(=O)c1ccc(NC(=O)/C(=C\c2cccs2)NC(=O)c2ccco2)cc1 | i | i | i | i | i
COc1cc(NC(=O)c2ccco2)c(OC)cc1NC(=O)CCC(=O)Nc1cccc(C)c1C | 5.2µM | i | i | i | i
O=C1NN=C(c2ccc(Cl)cc2)CC1c1cccc(Br)c1 (configuration not stated) | i | i | i | i | 4.1µM
O=C(C[n+]1cc(Br)cc(Br)c1)c1ccc(-c2ccccc2)cc1 | ? | i | i | i | nt
CC1CC(C)CN(S(=O)(=O)c2ccc3c(c2)CC(C)N3C(=O)C2CCC2)C1 (configuration not stated) | ? | i | i | i | 10.4µM
SMILES | Pf growth 96h | LmPK inh | CHX counter | Shiga inhibitor | Pf growth 48h
Cc1cc(=O)oc(C)c1C(=O)NCCCN1CCN(c2ccc(F)cc2)CC1 | 0.74µM | i | i | i | ?
O=C(O)CCC(=O)N1N=C(c2ccc(Br)cc2)CC1c1ccc(Br)cc1 (configuration not stated) | ? | i | i | i | i
CCC(C)Oc1nc2c(c(=O)n(C)c(=O)n2C)n1C (configuration not stated) | i | i | i | i | i
Clc1cccc(Cl)c1/C=N/Nc1c(Cl)cncc1Cl | i | i | i | i | i
O=C(O)c1cc(-c2ccc3ccccc3c2)nc2ccc(F)cc12 | ? | i | 22 | 30 | ?
O=C(COC(=O)CCC(NC(=O)OCc1ccccc1)C(=O)OCC(=O)Nc1ccccc1)Nc1ccccc1 (configuration not stated) | i | i | i | i | i
O=C(NCC1CCCO1)C(=O)N/N=C/c1ccc(O)c(Cl)c1 (configuration not stated) | 4.1µM | i | i | i | i
C#CCOCCOCCOCCNc1nc(N2CCN(C(=O)CCCCCCCCCCNC(=O)[C@H]([C@@H](C)CC)n3cc(CCCCCN)nn3)CC2)nc(N2CCN(C(=O)CCCCCCCCCCNC(=O)[C@@H]([C@H](C)O)n3cc(C)nn3)CC2)n1 | 0.37µM | nt | nt | nt | 0.47µM
COc1ccc(C(CC(=O)N2CCN(c3ccccc3)CC2)c2c(OC)cc(OC)c3ccc(=O)oc23)cc1 (configuration not stated) | 8.3µM | i | i | i | 7.4µM
CN(CCOc1ccc(Cl)c(Cl)c1)Cc1ccccc1 | ? | i | i | nt | i
CCOC(=O)c1c[nH]n(-c2ccccc2)c1=O | i | i | i | 30 | i
O=C(c1ccccc1)N1N=C(c2ccccc2)CC1c1cccs1 (configuration not stated) | ? | i | i | i | ?
O=S(=O)(c1ccc2c(c1)C(=NO)c1cc(S(=O)(=O)N3CCCCC3)ccc1-2)N1CCCCC1 | ? | i | i | i | 8.3µM
Nc1nonc1-n1nnc(C(=O)N/N=C/c2cccc(Cl)c2)c1-c1cccs1 | 2.33µM | i | i | i | 4.65µM
COc1ccccc1CNC(=O)C1Cc2cc(S(=O)(=O)N3CCCC3)ccc2N1C(C)=O (configuration not stated) | i | i | i | i | ?
CC(C)C(c1nnnn1C1CCCC1)N1CCCc2ccccc21 (configuration not stated) | i | i | i | i | 13.1µM
CCSc1ccccc1C(=O)NCCc1ccccc1 | i | i | i | i | i
CN(CC(=O)Nc1cccc(F)c1)C(=O)c1ccc(-c2ccc(Cl)cc2)o1 | 1.7µM | i | 23 | 71 | 1.9µM
Cc1ccc(/C=N\NC(=O)COc2ccc(C)cc2[N+](=O)[O-])cc1 | ? | i | i | i | ?
CC(CNS(=O)(=O)c1ccc2c(c1)NC(=O)CCS2)c1ccccc1 (configuration not stated) | ? | i | i | i | i
O=C(c1cc(COc2c(F)cccc2F)on1)N1C[C@H]2CC[C@H]1C2 | ? | i | 76.2 | 102.6 | i
COc1ccc(CCNC(=S)Nc2ccccc2)cc1 | ? | i | i | i | 10.4µM
O=C(C[n+]1ccc2ccccc2c1)c1ccccc1 | 9.28µM | i | 20.4 | i | ?

Bioassay records as filed in PubChem.
